# Test results reported in PubChem BioAssay (NCATS).
# Inconclusive results are not listed. A call without a number means that no potency is given here. Active and inactive are the calls of the source. The call rests on the fitted dose curve; in most records, active means well fitted curve in the direction sought with a large enough effect; inconclusive means small, poorly fitted or top-dose-only effect, or another doubt; inactive means no such curve, though single readings can be large; an effect the other way counts as inactive or inconclusive.
# Legend:
# 7G8 = assay: qHTS profiling for inhibitors of Plasmodium falciparum proliferation (AID 504749); further: nearly all actives have a fitted effect of over 60% in size; further: potency means the concentration at half of the fitted maximal effect; settings: P. falciparum in erythrocytes, SYBR Green DNA, 72 h; series mostly up to 12.8 µM
# How it was run: (§1)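 Fluorescence of SYBR Green-bound parasite DNA, read at 485/535 nm, served as the growth measure. Infected erythrocytes were cultured with compound 72 h; artemisinin (0.29 uM) and DMSO wells defined the normalization range.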
# CP215 = assay: as above; settings: P. falciparum in erythrocytes, SYBR Green DNA, 72 h; series mostly up to 28.7 µM
# How it was run: as §1
# CP237 = assay: as above; settings: P. falciparum in erythrocytes, SYBR Green DNA, 72 h; series mostly up to 28.7 µM
# How it was run: as §1
# CP260 = assay: as above; settings: P. falciparum in erythrocytes, SYBR Green DNA, 72 h; series mostly up to 28.7 µM
# How it was run: as §1
# CP265 = assay: as above; settings: P. falciparum in erythrocytes, SYBR Green DNA, 72 h; series mostly up to 12.8 µM
# How it was run: as §1
# CP268 = assay: as above; settings: P. falciparum in erythrocytes, SYBR Green DNA, 72 h; series mostly up to 28.7 µM
# How it was run: as §1
# CP325 = assay: as above; settings: P. falciparum in erythrocytes, SYBR Green DNA, 72 h; series mostly up to 28.7 µM
# How it was run: as §1
# CP335 = assay: as above; settings: P. falciparum in erythrocytes, SYBR Green DNA, 72 h; series mostly up to 12.8 µM
# How it was run: as §1
# DIV14 = assay: as above; settings: P. falciparum in erythrocytes, SYBR Green DNA, 72 h; series mostly up to 28.7 µM
# How it was run: as §1
# DIV17 = assay: as above; settings: P. falciparum in erythrocytes, SYBR Green DNA, 72 h; series mostly up to 28.7 µM
# How it was run: as §1
# ICS = assay: as above; settings: P. falciparum in erythrocytes, SYBR Green DNA, 72 h; series mostly up to 28.7 µM
# How it was run: as §1
# JCK = assay: as above; settings: P. falciparum in erythrocytes, SYBR Green DNA, 72 h; series mostly up to 28.7 µM
# How it was run: as §1
# PAD = assay: as above; settings: P. falciparum in erythrocytes, SYBR Green DNA, 72 h; series mostly up to 28.7 µM
# How it was run: as §1
# PC15 = assay: as above; settings: P. falciparum in erythrocytes, SYBR Green DNA, 72 h; series mostly up to 28.7 µM
# How it was run: as §1
# PC26 = assay: as above; settings: P. falciparum in erythrocytes, SYBR Green DNA, 72 h; series mostly up to 28.7 µM
# How it was run: as §1
# PC49 = assay: as above; settings: P. falciparum in erythrocytes, SYBR Green DNA, 72 h; series mostly up to 28.7 µM
# How it was run: as §1
# SC27B = assay: as above; settings: P. falciparum in erythrocytes, SYBR Green DNA, 72 h; series mostly up to 28.7 µM
# How it was run: as §1
# W2 = assay: as above; settings: P. falciparum in erythrocytes, SYBR Green DNA, 72 h; series mostly up to 12.8 µM
# How it was run: as §1
# [1] = molecular target: Cytochrome P450 2D6 (Homo sapiens) (UniProt P10635); assay: qHTS Assay for Inhibitors and Substrates of Cytochrome P450 2D6 (AID 891); further: nearly all actives have a fitted effect of over 60% in size; further: potency means the concentration at half of the fitted maximal effect
# Chain of Cytochrome P450 2D6 (Homo sapiens) (P10635 whole entry, looked up): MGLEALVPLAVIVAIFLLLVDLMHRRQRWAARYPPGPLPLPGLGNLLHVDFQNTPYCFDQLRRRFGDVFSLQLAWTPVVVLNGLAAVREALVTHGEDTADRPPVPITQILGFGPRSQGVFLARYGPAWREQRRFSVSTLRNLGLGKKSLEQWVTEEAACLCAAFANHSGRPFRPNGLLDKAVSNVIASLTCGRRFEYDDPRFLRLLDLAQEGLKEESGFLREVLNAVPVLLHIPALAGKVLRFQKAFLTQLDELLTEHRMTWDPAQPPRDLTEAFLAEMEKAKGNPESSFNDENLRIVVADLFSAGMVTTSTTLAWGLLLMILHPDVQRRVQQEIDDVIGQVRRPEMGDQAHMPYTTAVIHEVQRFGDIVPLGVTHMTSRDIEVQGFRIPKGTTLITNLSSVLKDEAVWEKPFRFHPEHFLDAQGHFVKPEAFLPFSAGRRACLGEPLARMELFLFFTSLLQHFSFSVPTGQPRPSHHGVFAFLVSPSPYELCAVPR
# How it was run: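 Luminescent read-out of luciferin formed by 5 nM human CYP2D6 demethylating 30 uM Luciferin-ME EGE (Km level) over 60 min at room temperature after NADPH regeneration addition. Data normalized to full inhibition by 1.43 uM quinidine.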
# [2] = Confirmation and Secondary Assay for Modulators of Hemoglobin Beta Chain Splicing at IVS2 705 locus (AID 930);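 further: HeLa cells stably expressing the EGFP-705 splicing reporter; GFP fluorescence per well restored by corrected splicing of the IVS2-705 intron in EGFP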
# How it was run: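 Stable HeLa line with EGFP disrupted by mutant beta-globin intron 2 (705). Overnight attachment, then 2 days of compound at 37C, 5% CO2. Signal: peak GFP intensity summed over objects 5-250 µm.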
smiles,measurement,setting,value
CC(=O)O[C@H]1CC[C@@]2(C)C(=CC[C@@H]3[C@H]2CC[C@]2(C)C(=O)CC[C@H]32)C1,Potency,7G8,inactive
same,Potency,CP215,inactive
same,Potency,CP237,inactive
same,Potency,CP260,inactive
same,Potency,CP265,inactive
same,Potency,CP268,inactive
same,Potency,CP325,inactive
same,Potency,CP335,inactive
same,Potency,DIV14,inactive
same,Potency,DIV17,inactive
same,Potency,ICS,inactive
same,Potency,JCK,inactive
same,Potency,PAD,inactive
same,Potency,PC15,inactive
same,Potency,PC26,inactive
same,Potency,PC49,inactive
same,Potency,SC27B,inactive
same,Potency,W2,inactive
O=C1C=C2C=C[C@H]3C[C@@]2(O1)[C@H]1CCCCN31,Potency,[1],inactive
C[N+]1=Cc2cc3c(cc2CC1)OCO3,Potency,[1],15.8 µM (active)
CNC(=O)N(C)c1nnc(C(C)(C)C)s1,Potency,[2],inactive
COc1cc2c(cc1OC)[C@@]13CCN4CC5=CCOC6CC(=O)N2C1[C@H]6[C@@H]5C[C@@H]43 (some centres undefined),Potency,[2],inactive
same,Potency,7G8,inactive
same,Potency,CP215,inactive
same,Potency,CP237,inactive
same,Potency,CP260,inactive
same,Potency,CP265,inactive
same,Potency,CP268,inactive
same,Potency,CP325,inactive
same,Potency,CP335,inactive
same,Potency,DIV14,inactive
same,Potency,DIV17,inactive
same,Potency,ICS,inactive
same,Potency,JCK,inactive
same,Potency,PAD,inactive
same,Potency,PC15,inactive
same,Potency,PC26,inactive
same,Potency,PC49,inactive
same,Potency,SC27B,inactive
same,Potency,W2,inactive
c1ccc2c(c1)[nH]c1cnccc12,Potency,[2],inactive
CNc1ccc(C(=O)CC(O)CCC(C)C2OC(=O)CC(O)CC(=O)CC(O)CC(O)CC(O)CC(O)CC3(O)CC(O)C(C(=O)OC)C(CC(O[C@@H]4OC(C)C(O)C(N)C4O)/C=C/C=C/C=C/C=C/C=C/C=C/C=C/C2C)O3)cc1 (some centres undefined),Potency,[2],inactive
same,Potency,7G8,inactive
same,Potency,CP215,inactive
same,Potency,CP237,inactive
same,Potency,CP265,inactive
same,Potency,CP268,inactive
same,Potency,CP325,inactive
same,Potency,CP335,inactive
same,Potency,DIV14,inactive
same,Potency,DIV17,inactive
same,Potency,JCK,inactive
same,Potency,PAD,inactive
same,Potency,PC15,inactive
same,Potency,PC26,inactive
same,Potency,PC49,inactive
same,Potency,SC27B,inactive
same,Potency,W2,inactive
CN(C)[C@@H]1C(=O)C(C(N)=O)=C(O)[C@]2(O)C(=O)C3=C(O)c4c(O)ccc(Cl)c4[C@](C)(O)[C@H]3C[C@@H]12,Potency,CP215,inactive
same,Potency,CP237,inactive
same,Potency,CP265,inactive
same,Potency,CP268,inactive
same,Potency,CP325,inactive
same,Potency,DIV14,inactive
same,Potency,DIV17,inactive
same,Potency,JCK,inactive
same,Potency,PAD,inactive
same,Potency,PC15,inactive
same,Potency,PC26,inactive
same,Potency,PC49,inactive
same,Potency,SC27B,inactive
same,Potency,W2,inactive
O=C(O)CNCP(=O)(O)O,Potency,[2],inactive
c1cncc([C@H]2CCCCN2)c1,Potency,[1],12.6 µM (active)
COc1cc2c(c(OC)c1OC)-c1ccc(O)c(=O)cc1[C@@H](NC(C)=O)CC2,Potency,[1],inactive
CN1CC[C@]2(C)c3cc(O)ccc3N(C)[C@@H]12,Potency,[1],25.1 µM (active)
O=c1ccc2cc(O[C@H]3O[C@@H](CO)[C@@H](O)[C@@H](O)[C@@H]3O)c(O)cc2o1,Potency,7G8,inactive
same,Potency,CP215,inactive
same,Potency,CP237,inactive
same,Potency,CP260,inactive
same,Potency,CP265,inactive
same,Potency,CP268,inactive
same,Potency,CP325,inactive
same,Potency,CP335,inactive
same,Potency,DIV14,inactive
same,Potency,ICS,inactive
same,Potency,JCK,inactive
same,Potency,PAD,inactive
same,Potency,PC15,inactive
same,Potency,PC26,inactive
same,Potency,PC49,inactive
same,Potency,SC27B,inactive
same,Potency,W2,inactive
Clc1ccc([C@@H](OCCN2CCCCC2)c2ccccc2)cc1,Potency,[1],0.0158 µM (active)
same,Potency,7G8,3.55 µM (active)
same,Potency,CP237,inactive
same,Potency,CP260,3.16 µM (active)
same,Potency,DIV17,4.55 µM (active)
same,Potency,ICS,1.58 µM (active)
same,Potency,PC15,3.16 µM (active)
same,Potency,W2,1.81 µM (active)
COc1cc(N)c(Cl)cc1C(=O)N[C@@H]1CN2CCC1CC2,Potency,7G8,inactive
same,Potency,CP215,inactive
same,Potency,CP237,inactive
same,Potency,CP260,inactive
same,Potency,CP265,inactive
same,Potency,CP268,inactive
same,Potency,CP325,inactive
same,Potency,CP335,inactive
same,Potency,DIV14,inactive
same,Potency,DIV17,inactive
same,Potency,ICS,inactive
same,Potency,JCK,inactive
same,Potency,PAD,inactive
same,Potency,PC15,inactive
same,Potency,PC26,inactive
same,Potency,PC49,inactive
same,Potency,SC27B,inactive
CCS(=O)CCSP(=O)(OC)OC (centres undefined),Potency,[2],inactive
CNC(C)[C@@H](O)c1ccccc1 (some centres undefined),Potency,[2],inactive
same,Potency,CP215,inactive
same,Potency,CP237,inactive
same,Potency,CP260,inactive
same,Potency,CP265,inactive
same,Potency,CP268,inactive
same,Potency,CP325,inactive
same,Potency,CP335,inactive
same,Potency,DIV14,inactive
same,Potency,DIV17,inactive
same,Potency,ICS,inactive
same,Potency,JCK,inactive
same,Potency,PAD,inactive
same,Potency,PC15,inactive
same,Potency,PC26,inactive
same,Potency,PC49,inactive
same,Potency,SC27B,inactive
COC1=CC23CCCN2CCc2cc4c(cc2C3C1O)OCO4 (centres undefined),Potency,[2],inactive
C[C@]12CCC(=O)C=C1CCc1ccc(O)cc12,Potency,[2],inactive
CCC(C)C1O[C@]2(C=CC1C)CC1CC(C/C=C(\C)[C@H](OC3CC(OC)C(O[C@H]4CC(OC)[C@@H](O)C(C)O4)C(C)O3)[C@@H](C)/C=C/C=C3\COC4C(O)C(C)=C[C@H](C(=O)O1)[C@@]34O)O2 (some centres undefined),Potency,[2],inactive
same,Potency,7G8,10 µM (active)
same,Potency,CP215,13.5 µM (active)
same,Potency,CP265,8.91 µM (active)
same,Potency,CP335,6.75 µM (active)
same,Potency,DIV14,12 µM (active)
same,Potency,DIV17,12 µM (active)
same,Potency,ICS,7.08 µM (active)
same,Potency,PC26,7.57 µM (active)
same,Potency,SC27B,11.2 µM (active)
same,Potency,W2,4.78 µM (active)
CC(C)CC(CN)CC(=O)O (centres undefined),Potency,[2],inactive
Cc1[nH]c2ccccc2c1CN(C)C,Potency,[2],inactive
C=CC1CN2CCC1CC2C(OC(=O)OCC)c1ccnc2ccc(OC)cc12 (centres undefined),Potency,[2],inactive
same,Potency,7G8,2.51 µM (active)
same,Potency,CP215,12 µM (active)
same,Potency,CP237,7.08 µM (active)
same,Potency,CP260,10 µM (active)
same,Potency,CP265,5.01 µM (active)
same,Potency,CP325,13.5 µM (active)
same,Potency,CP335,9.53 µM (active)
same,Potency,DIV14,6.01 µM (active)
same,Potency,DIV17,13.5 µM (active)
same,Potency,ICS,3.98 µM (active)
same,Potency,PAD,6.31 µM (active)
same,Potency,PC15,3.98 µM (active)
same,Potency,PC26,6.01 µM (active)
same,Potency,PC49,inactive
same,Potency,W2,2.13 µM (active)
CC(C)N1C(=O)c2ccccc2NS1(=O)=O,Potency,[2],inactive
CCC(=O)Nc1ccc(Cl)c(Cl)c1,Potency,[2],inactive
O=C(O)COc1cc(Cl)c(Cl)cc1Cl,Potency,[2],inactive
O=C1C=C2C=CC3C[C@@]2(O1)C1CCCCN31 (some centres undefined),Potency,7G8,8.91 µM (active)
same,Potency,CP215,10.7 µM (active)
same,Potency,CP237,5.01 µM (active)
same,Potency,CP260,6.31 µM (active)
same,Potency,DIV14,inactive
same,Potency,DIV17,15.1 µM (active)
same,Potency,ICS,7.94 µM (active)
same,Potency,PAD,12.6 µM (active)
same,Potency,PC49,10 µM (active)
same,Potency,W2,7.57 µM (active)
CC(C)OC(=O)Nc1cccc(Cl)c1,Potency,[2],inactive
CCc1cccc(C)c1N(C(=O)CCl)C(C)COC (centres undefined),Potency,[2],inactive
CC([C@H](O)c1ccccc1)N(C)C (some centres undefined),Potency,[2],inactive
same,Potency,7G8,11.2 µM (active)
same,Potency,CP215,inactive
same,Potency,CP260,inactive
same,Potency,CP265,inactive
same,Potency,CP268,inactive
same,Potency,CP325,inactive
same,Potency,CP335,inactive
same,Potency,JCK,inactive
same,Potency,PAD,inactive
same,Potency,PC15,inactive
same,Potency,PC26,inactive
same,Potency,PC49,inactive
same,Potency,SC27B,inactive
same,Potency,W2,6.75 µM (active)
CCCCSP(=O)(SCCCC)SCCCC,Potency,[2],inactive
N#Cc1c(Cl)cccc1Cl,Potency,[2],inactive
